Results as given in PubChem BioAssay.
Records with an inconclusive call do not appear. Active and inactive are the calls of the source.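 How the source made its calls, unless noted: active means normalized viability below 100% at a tested concentration; inactive means the rest.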

What was measured:
[1] = viability loss in pontine glioma line – cell-based, SU-DIPG-XVII, MIPE5.0, CellTiter-Glo, qHTS, dose response (AID 1347060; cut-off not given, nearly all actives have AC50 up to about 26 µM;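 further: cells exposed to compound for 48 hours before viability readout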); settings: CellTiter-Glo ATP luminescence
[2] = viability loss in pontine glioma line – cell-based, JHH-DIPG-1, MIPE4.0, CellTiter-Glo, qHTS, dose response (AID 1347062; cut-off not given, nearly all actives have AC50 up to about 27 µM;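 further: cells exposed to compound for two days before readout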); settings: JHH-DIPG-1 viability, CellTiter-Glo ATP luminescence
[3] = viability loss in pontine glioma line – cell-based, SU-DIPG-IV, MIPE4.0, CellTiter-Glo, qHTS, dose response (AID 1347063; cut-off not given, nearly all actives have AC50 up to about 30 µM;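 further: compound exposure lasted 48 hours before the viability readout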); settings: CellTiter-Glo ATP luminescence
[4] = viability loss in pontine glioma line – cell-based, SU-DIPG-XIII, MIPE5.0, CellTiter-Glo, qHTS, dose response (AID 1347064; cut-off not given, nearly all actives have AC50 up to about 23 µM;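 further: cells exposed to compound for 48 hours before the viability read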); settings: CellTiter-Glo ATP luminescence
[5] = viability loss in pontine glioma line – cell-based, SU-DIPG-XXV, MIPE5.0, CellTiter-Glo, qHTS, dose response (AID 1347065; cut-off not given, nearly all actives have AC50 up to about 26 µM;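 further: cells exposed to compound for 48 hours before ATP readout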); settings: CellTiter-Glo ATP luminescence
[6] = JHH-DIPG-1 glioma cell viability, MIPE5.0 library, CellTiter-Glo luminescence, qHTS (AID 1347067; cut-off not given, nearly all actives have AC50 up to about 26 µM;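 further: cells exposed to compound for 48 hours before readout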); settings: JHH-DIPG-1 glioma viability, CellTiter-Glo ATP luminescence
[7] = growth inhibition of DIPG cells – cell-based, MIPE5.0 library, qHTS (AID 1347068; cut-off not given, nearly all actives have IC50 up to about 30 µM;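 further: cells exposed to compound for 48 hours before viability readout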); settings: SU-DIPG-XXV viability
[8] = viability loss with induced miR-34 in A549 – imaging, A549 dox-inducible miR-34, nuclei and caspase counts, primary screen (AID 1347080;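 active means compounds whose cell count with miR-34 switched on is under 0.7 times the count with it off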); settings: A549 miR-34 inducible, Hoechst nuclei count, 48 h
[9] = compounds altering HSF1 focus formation in cells – imaging, Selleck Cancer Library (AID 1347162; in the data active means plate-normalised HSF1 focus index below about 0.46); settings: human cells, HSF1 nuclear foci imaging, at 10 µM; SSMD: measured here: HSF1 foci SSMD mean; cell count: measured here: cell number; plate-normalised HSF1 focus index: stronger effect = lower value
[10] = MELAS cybrid and Rieske KO viability enhancers – cell-based, MELAS cybrids, Rieske KO mouse fibroblasts, CellTiter-Glo, primary screen (AID 1508586;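 active means mean z-score across replicates of 1.96 or higher in either the MELAS or the Rieske mutant cell line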;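 further: z relative to plate mean and SD of compound and empty wells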); settings: low glucose
[11] = drug combination growth inhibition, ovarian cancer – cell-based, oncology-focused library, rucaparib conditional, profiling panel (AID 1508598); settings: patient-derived ovarian cancer cells, CellTiter-Glo viability, 144 h, stronger effect = lower value
[12] = stronger effect = lower value, cell number ratio, induced over uninduced
[13] = measured here: relative caspase fold change +Dox/-Dox
[14] = measured here: total cells with miR-34 induction, stronger effect = lower value
[15] = measured here: total cells without miR-34 induction
[16] = MELAS cybrid survival, CellTiter-Glo 48 h, stronger effect = higher value
[17] = Rieske KO mouse fibroblast survival, CellTiter-Glo 72 h
[18] = at 0.000305 µM, OCI-C5x cells, with rucaparib 10 µM, 100% = cells with rucaparib alone
[19] = at 0.000305 µM, OCI-C5x cells, without rucaparib
[20] = at 0.000305 µM, OCI-P5x cells, with rucaparib 20 µM, 100% = cells with rucaparib alone
[21] = at 0.000305 µM, OCI-P5x cells, without rucaparib
[22] = at 0.00122 µM, OCI-C5x cells, with rucaparib 10 µM, 100% = cells with rucaparib alone
[23] = at 0.00122 µM, OCI-C5x cells, without rucaparib
[24] = at 0.00122 µM, OCI-P5x cells, with rucaparib 20 µM, 100% = cells with rucaparib alone
[25] = at 0.00122 µM, OCI-P5x cells, without rucaparib
[26] = at 0.00488 µM, OCI-C5x cells, with rucaparib 10 µM, 100% = cells with rucaparib alone
[27] = at 0.00488 µM, OCI-C5x cells, without rucaparib
[28] = at 0.00488 µM, OCI-P5x cells, with rucaparib 20 µM, 100% = cells with rucaparib alone
[29] = at 0.00488 µM, OCI-P5x cells, without rucaparib
[30] = at 0.0195 µM, OCI-C5x cells, with rucaparib 10 µM, 100% = cells with rucaparib alone
[31] = at 0.0195 µM, OCI-C5x cells, without rucaparib
[32] = at 0.0195 µM, OCI-P5x cells, with rucaparib 20 µM, 100% = cells with rucaparib alone
[33] = at 0.0195 µM, OCI-P5x cells, without rucaparib
[34] = at 0.0781 µM, OCI-C5x cells, with rucaparib 10 µM, 100% = cells with rucaparib alone
[35] = at 0.0781 µM, OCI-C5x cells, without rucaparib
[36] = at 0.0781 µM, OCI-P5x cells, with rucaparib 20 µM, 100% = cells with rucaparib alone
[37] = at 0.0781 µM, OCI-P5x cells, without rucaparib
[38] = at 0.313 µM, OCI-C5x cells, with rucaparib 10 µM, 100% = cells with rucaparib alone
[39] = at 0.313 µM, OCI-C5x cells, without rucaparib
[40] = at 0.313 µM, OCI-P5x cells, with rucaparib 20 µM, 100% = cells with rucaparib alone
[41] = at 0.313 µM, OCI-P5x cells, without rucaparib
[42] = at 1.25 µM, OCI-C5x cells, with rucaparib 10 µM, 100% = cells with rucaparib alone
[43] = at 1.25 µM, OCI-C5x cells, without rucaparib
[44] = at 1.25 µM, OCI-P5x cells, with rucaparib 20 µM, 100% = cells with rucaparib alone
[45] = at 1.25 µM, OCI-P5x cells, without rucaparib
[46] = at 5 µM, OCI-C5x cells, with rucaparib 10 µM, 100% = cells with rucaparib alone
[47] = at 5 µM, OCI-C5x cells, without rucaparib
[48] = at 5 µM, OCI-P5x cells, with rucaparib 20 µM, 100% = cells with rucaparib alone
[49] = at 5 µM, OCI-P5x cells, without rucaparib

NC1(c2ccc(-c3nc4ccn5c(=O)[nH]nc5c4cc3-c3ccccc3)cc2)CCC1
6650: cell count [9]
inactive: fold change [8, 12] 0.999 | plate-normalised HSF1 focus index [9] 1.19 | z-score [10, 16] -0.154 | viability [11, 18] 119% | viability [11, 19] 118% | viability [11, 20] 117% | viability [11, 21] 108% | viability [11, 22] 119% | viability [11, 23] 126% | viability [11, 24] 102% | viability [11, 25] 112% | viability [11, 26] 111% | viability [11, 27] 129% | viability [11, 28] 103% | viability [11, 29] 106% | viability [11, 30] 110% | viability [11, 31] 119% | viability [11, 32] 100% | viability [11, 33] 104% | viability [11, 34] 119% | viability [11, 35] 133% | viability [11, 38] 131% | viability [11, 39] 141% | viability [11, 41] 110% | viability [11, 42] 107% | viability [11, 43] 150% | viability [11, 45] 103% | viability [11, 46] 134% | viability [11, 47] 144% | viability [11, 48] 104% | viability [11, 49] 106%
-0.0056: z-score [10, 17]
3.02: SSMD [9]
1.72: fold change [8, 13]
4140: cell count [8, 15]
active: AC50 [1] 16600 nM | AC50 [2] 23500 nM | AC50 [3] 14800 nM | AC50 [4] 6610 nM | AC50 [5] 1860 nM | AC50 [6] 6610 nM | IC50 [7] 18600 nM | viability [11, 36] 98.1% | viability [11, 37] 98.2% | viability [11, 40] 90.4% | viability [11, 44] 88.6%
4130: cell count [8, 14]

CC(C)(C)c1cnc(CSc2cnc(NC(=O)C3CCNCC3)s2)o1
1.56: fold change [8, 13]
0.418: SSMD [9]
7130: cell count [9]
inactive: fold change [8, 12] 0.966 | plate-normalised HSF1 focus index [9] 1.03 | z-score [10, 16] 0.429 | viability [11, 18] 114% | viability [11, 19] 105% | viability [11, 20] 112% | viability [11, 21] 111% | viability [11, 22] 108% | viability [11, 23] 104% | viability [11, 24] 103% | viability [11, 25] 106% | viability [11, 27] 103% | viability [11, 28] 110% | viability [11, 29] 104% | viability [11, 30] 108% | viability [11, 32] 105% | viability [11, 33] 110% | viability [11, 34] 108% | viability [11, 36] 101% | viability [11, 37] 104%
1470: cell count [8, 14]
1520: cell count [8, 15]
-1.89: z-score [10, 17]
active: AC50 [1] 118 nM | AC50 [2] 166 nM | AC50 [3] 264 nM | AC50 [4] 833 nM | AC50 [5] 742 nM | AC50 [6] 1180 nM | IC50 [7] 934 nM | viability [11, 26] 100% | viability [11, 31] 98.5% | viability [11, 35] 100% | viability [11, 38] 94.4% | viability [11, 39] 97% | viability [11, 40] 95.6% | viability [11, 41] 85.8% | viability [11, 42] 9.76% | viability [11, 43] 9.99% | viability [11, 44] 22.5% | viability [11, 45] 14% | viability [11, 46] 12% | viability [11, 47] 10.8% | viability [11, 48] 20.3% | viability [11, 49] 11%
